SMILES strings stand for the structures. Compounds without any hit were thinned out: in the full panel of roughly 83,000, 20% have a hit.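 The test compound was applied at a single concentration to cells in 96-well plates for 48 hours, and percent growth was recorded.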 Unmarked numbers belong to inactive results. Activity calls are given as the source filed them. How the source made its calls: active means growth percent below 10; inactive means the rest.

We go through 8 compounds from PubChem BioAssay (NCI).

Test in all cases: NCI-60 one-dose screen, 48 h (100 = growth as untreated, 0 = no growth, -100 = all killed)
Holding throughout (conditions): 10 µM unless noted

Assay [1] has as its system SR leukemia.
Assay [2] has as its system RPMI-8226 leukemia.
In assay [3] the test system is OVCAR-8 ovarian.
Assay [4] relates to OVCAR-5 ovarian.
Assay [5] relates to OVCAR-4 ovarian.
In assay [6] the test system is SK-OV-3 ovarian.
Assay [7] concerns IGROV1 ovarian.
Assay [8] deals with OVCAR-3 ovarian.
The test system of assay [9] is HS 578T breast.
In assay [10] the test system is NCI/ADR-RES ovarian.
Assay [11] concerns T-47D breast.
Assay [12] deals with BT-549 breast.
The test system of assay [13] is MDA-MB-435 melanoma.
Assay [14] relates to SW-620 colon.
Assay [15] concerns MCF7 breast.
Assay [16] relates to HCT-116 colon.
Assay [17] has as its system HCC-2998 colon.
Assay [18] deals with KM12 colon.
For assay [19], the system named is MDA-MB-468 breast.

In the case of `O=C(c1ccc(Cl)cc1)c1ccc(OCCCN2CCN(c3ccncc3)CC2)cc1`, the growth in assay [1] was -32% (active); in assay [2], 10.2%; in assay [3], 75.7%; in [4], 69%; in assay [5], 47.3%; in assay [6], 34.8%. Further, the growth in assay [7] is 67.3%; in assay [8] it was 56.4%; in assay [9], 53.7%; in assay [10], 50%; in assay [11], 29%; in [12], 26.9%. Besides, the growth was 41.4% in assay [13]; 19.5% in [14]; 13.6% in assay [15]; 17.4% in assay [16]; 64.9% in assay [17]; 57.9% in assay [18]. Besides, the growth in assay [19] was -16.8% (active).

`O=C(CN1C(=O)/C(=C/c2ccccc2F)SC1=S)N1CCOCC1`: the growth in assay [1] was 27.9%; in assay [2], 52.8%; in assay [3], 93.4%; in assay [4], 91.9%; in assay [5] it was 73.7%; in assay [6] it was 112%. Also, the growth in assay [7] is 100%; in assay [8], 52.8%; in assay [9] it was 104%; in [10], 92%; in [11] it was 61.4%; in assay [12], 111%. Moreover, the growth in assay [13] was 94.1%; in assay [14], 32.6%; in assay [15], 35.3%; in assay [16], 45.3%; in assay [17], 116%; in [18], 99.1%. Also, the growth in assay [19] was -7.25% (active).

Consider `COc1cc2oc(-c3cccc(C(=O)Nc4ccc(Cl)cc4)c3)cc(=O)c2c(OCC(=O)N[C@@H](Cc2ccccc2)C(=O)O)c1OC`, for which the growth in [1] was 104%; in [2], 101%; in [3], 106%; in assay [4], 101%; in assay [5] it was 104%; in assay [6], 138%. The growth is 98% in assay [7]; 117% in assay [8]; 108% in assay [9]; 104% in [10]; 109% in [11]; 125% in assay [12]. The growth in assay [13] was 101%; in assay [14], 99.2%; in assay [15] it was 93.2%; in [16], 109%; in [17], 121%; in assay [18], 105%. Further, the growth in assay [19] is 112%.

For the compound `C#C[C@]1(O)CC[C@H]2[C@@H]3CC=C4c5sc(-c6ccc([N+](=O)[O-])cc6)nc5CC[C@]4(C)[C@H]3CC[C@@]21C`, the growth in assay [1] is 1.72% (active); in [2], -10.7% (active); in assay [3], 11.3%; in [4], 12.5%; in assay [5], 46.5%; in assay [6], 53%. Moreover, the growth in [7] was 26.4%; in assay [8], -25.2% (active); in [9], 29.6%; in assay [10] it was 25.7%; in assay [11], 24.9%; in [12], 36.8%. Besides, the growth is 26.7% in assay [13]; -12.5% (active) in assay [14]; 0.614% (active) in assay [15]; 0.46% (active) in assay [16]; -49.2% (active) in assay [17]; -27.1% (active) in assay [18]. For the same compound, in assay [19], the growth was -17.8% (active).

With `CN(C)CCOc1ccc(C(=O)C2[C@H](c3ccc(Cl)cc3)[C@@H](c3ccccc3)NC23C(=O)Nc2ccccc23)cc1` (some centres not stated), the growth is -18% (active) in assay [1]; 49.7% in assay [2]; 88.1% in assay [3]; 85.8% in assay [4]; 70.6% in [5]; 121% in assay [6]. Besides, the growth in assay [7] is 80.2%; in assay [8] it was 73.2%; in [9], 77.4%; in assay [10] it was 86.4%; in assay [11], 67.9%; in assay [12] it was 81.8%. The growth in assay [13] is 44.6%; in assay [14], -57.7% (active); in assay [15], -20.8% (active); in assay [16] it was 22%; in assay [17], -59.9% (active); in assay [18], 33.4%. Further, the growth in [19] was -26% (active).

With `CC(=O)OC[C@@]1(C)C2CC[C@]3(C)C(CC=C4C5CC(C)(C)CC[C@]5(C(=O)Nc5cccc(C)c5)CC[C@]43C)[C@@]2(C)C[C@@H](OC(C)=O)[C@@H]1OC(C)=O` (some centres not stated), the growth in assay [1] was 30%; in [2], 15.9%; in [3] it was 39.7%; in assay [4] it was 81.2%; in [5], 38.6%; in assay [6], 59.7%. The growth was 61.8% in [7]; 47.5% in [8]; 77% in [9]; 36.2% in assay [10]; 24.3% in [11]; 47.4% in assay [12]. For the same compound, the growth in [13] was 48.2%; in [14] it was 40.5%; in [15] it was 24.9%; in assay [16] it was 21.8%; in assay [17], 49%; in [18] it was 48.7%. In addition, in assay [19], the growth is 1.92% (active).

Turning to `O=C(COc1ccc(NC(=O)Nc2ccc(Cl)c(Cl)c2)cc1)N=Nc1c(O)[nH]c2ccc(Br)cc12`, the growth was 3.18% (active) in assay [1]; 3.61% (active) in assay [2]; -59.9% (active) in [3]; -44.5% (active) in assay [4]; -27% (active) in [5]; -43.3% (active) in assay [6]. In addition, the growth in assay [7] was -51% (active); in assay [8], -76.4% (active); in assay [9], -5.94% (active); in assay [10], 82.4%; in assay [11], -26.4% (active); in assay [12], -71.5% (active). Further, the growth in [13] is -51.3% (active); in assay [14], -21.2% (active); in assay [15], -1.82% (active); in assay [16], -60.6% (active); in assay [17], -67.3% (active); in assay [18], -87.2% (active). Besides, the growth in assay [19] was -75% (active).

For `NS(=O)(=O)c1ccc(NNC(=O)CCC(=O)c2ccccc2)cc1`, the growth is 86.8% in assay [1]; 105% in [2]; 101% in [3]; 112% in [4]; 99.2% in assay [5]; 104% in assay [6]. Further, the growth in assay [7] was 102%; in assay [8] it was 114%; in assay [9] it was 94.7%; in assay [10] it was 109%; in assay [11], 87.5%; in assay [12], 104%. In addition, the growth was 105% in [13]; 102% in [14]; 90.5% in assay [15]; 99% in assay [16]; 109% in assay [17]; 104% in [18]. The growth in [19] is 93.3%.
